# Screens (PubChem BioAssay)
# The sample as a whole holds a higher share of hits than the screen did.
# Giardia FBPA inh: blocks Giardia fructose-bisphosphate aldolase activity | purified Giardia FBPA | Potency, µM (doses to about 59.6 µM), for the others: at the top dose activity, negative = inhibition, actives largely listed as inhibitors | hit rate 0.71% among 290,000; also: potency is read from the fitted curve at half-maximal effect; % is scaled to controls: 0 for no effect and ±100 for the full control effect; nearly all actives have a fitted effect of over 55% in size
# Target sequence (A8B2U2 whole entry, looked up): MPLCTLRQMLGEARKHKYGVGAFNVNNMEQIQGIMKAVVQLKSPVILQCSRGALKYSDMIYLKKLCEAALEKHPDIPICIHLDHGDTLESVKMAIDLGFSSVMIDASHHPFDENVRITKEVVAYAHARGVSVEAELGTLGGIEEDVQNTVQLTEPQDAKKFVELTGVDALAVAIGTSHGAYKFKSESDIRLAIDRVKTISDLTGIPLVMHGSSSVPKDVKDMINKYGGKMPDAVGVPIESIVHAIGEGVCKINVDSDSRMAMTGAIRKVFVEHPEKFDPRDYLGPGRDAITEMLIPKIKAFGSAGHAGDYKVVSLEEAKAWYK
#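 Giardia FBPA (40 nM reagent) was preincubated 10 min at RT with compound (up to 57.5 uM final), then substrate plus GAPDH/TPI/NAD/arsenate coupling system with diaphorase/resazurin was added; resorufin fluorescence (525/598 nm) was read after 20 min.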
# Shiga inhibitor: Shiga toxin inhibition; AID 2315; inhibition, % at 38.7 µM; Vero cells, Shiga toxin protein synthesis inhibition reporter; hit rate 9.2% among 290,000; in the data active = inhibition mostly above about 28%, no sharp cut-off; inactive = mostly below about 43%; also: 0% is about no effect
# CHX counter-1: affects cycloheximide protein synthesis inhibition readout, counter-screen; hit rate 12% among 300,000; AID 2314; cell reporter, cycloheximide protein synthesis inhibition counterscreen; max response, %; in the data active = max response mostly above about 13%, no sharp cut-off; inactive = mostly below about 14%; also: read at 38.3 µM for the half of the compounds with a filed dose; 0% is about no effect
# Tb PYK inh: inhibitors of Trypanosoma brucei pyruvate kinase; Q57TT1; TbPYK enzyme, Kinase-Glo Plus ATP luminescence, 45 min; Potency, µM (highest dose often 76.8 µM), without a hit: top-dose activity, negative = inhibition, most hits filed as inhibitors; hit rate 0.12% among 410,000; AID 624173; also: potency is read from the fitted curve at half-maximal effect; % is scaled to controls: 0 for no effect and ±100 for the full control effect; nearly all actives have a fitted effect of over 50% in size
#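 T. brucei PYK with substrate was exposed to pin-transferred compounds across a concentration series, then started with 130 uM ADP (final). After 45 min at room temperature, Kinase-Glo Plus luminescence was read, normalized and curve-fitted.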
# Sm TGR inh: inhibitors of Schistosoma mansoni thioredoxin glutathione reductase; Q962Y6; Potency, µM (doses to about 114 µM), for the others: top-dose activity change, negative = inhibition, most hits filed as inhibitors; AID 485364; purified TGR, DTNB reduction, TNB absorbance 405 nm; hit rate 3% among 360,000; also: potency is read from the fitted curve at half-maximal effect; % is scaled to controls: 0 for no effect and ±100 for the full control effect; nearly all actives have a fitted effect of over 60% in size
#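 TGR 20 nM + NADPH 100 uM (dispensed conc.), cpd preinc 15 min RT; start with NADPH (500 uM addition) then DTNB (15 mM addition). Kinetic TNB absorbance, 405 nm filter. Four-parameter Hill fit across titration.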
# LmPK inh: blocks Leishmania mexicana pyruvate kinase activity. purified LmPK, Kinase-Glo ATP luminescence, 1 h. Potency, µM (titrated, usually from 57.5 µM), for the others: top-dose activity change, negative = inhibition, hits mostly inhibitors. hit rate 0.37% among 290,000. Q27686; also: potency is read from the fitted curve at half-maximal effect; % is scaled to controls: 0 for no effect and ±100 for the full control effect
# Target sequence (Q27686 whole entry, looked up): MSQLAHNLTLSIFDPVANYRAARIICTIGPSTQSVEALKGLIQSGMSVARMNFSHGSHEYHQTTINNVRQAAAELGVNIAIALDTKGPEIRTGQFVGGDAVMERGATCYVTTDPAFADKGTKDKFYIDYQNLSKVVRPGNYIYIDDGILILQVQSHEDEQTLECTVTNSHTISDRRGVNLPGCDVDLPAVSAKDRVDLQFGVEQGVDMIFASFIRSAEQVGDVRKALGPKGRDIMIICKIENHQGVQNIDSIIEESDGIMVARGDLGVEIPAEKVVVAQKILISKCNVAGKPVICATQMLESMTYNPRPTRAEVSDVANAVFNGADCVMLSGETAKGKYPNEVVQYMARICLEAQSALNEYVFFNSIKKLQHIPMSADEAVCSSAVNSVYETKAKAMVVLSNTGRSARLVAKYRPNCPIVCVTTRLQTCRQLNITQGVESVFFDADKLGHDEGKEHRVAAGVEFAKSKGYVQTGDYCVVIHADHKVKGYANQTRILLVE
#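 Purified LmPK (0.1 nM) converted ADP (0.1 mM) to ATP with PEP (0.5 mM) in imidazole buffer pH 7.2 with KCl and MgCl2, 1 h at room temperature. ATP was read by Kinase-Glo luminescence; data normalized to uninhibited and no-enzyme controls.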
# CHX counter-2: affects protein synthesis reporter in cycloheximide counter-screen | shares compounds with Shiga inhibitor | Cycloheximide counterscreen, protein synthesis reporter, Shiga toxin assay | Potency, µM (series often up to 38.3 µM), for inactives: at the highest dose activity (activation), hits mostly activators | hit rate 3% among 510 | AID 2318; calls by dose curve; also: potency is read from the fitted curve at half-maximal effect; 0% is about no effect
# * marks the source's active call; other numbers are inactive results; ? = inconclusive; . = not tested or not shown; + = active, no number; [ ] = another dose, or the depositor's remark. Unless noted, calls follow the shape of the dose curve; as a rule, active = well fitted curve in the direction sought with a large enough effect; inconclusive = small, poorly fitted or top-dose-only effect, or another doubt; inactive = no such curve, though single readings can be large; an effect the other way counts as inactive or inconclusive.
SMILES,Giardia FBPA inh,Shiga inhibitor,CHX counter-1,Tb PYK inh,Sm TGR inh,LmPK inh,CHX counter-2
COc1ccccc1C(=O)Nc1ccc(N2CCN(C(C)=O)CC2)cc1,-0.9%,53.2*,2.4,0.4%,.,-1.2%,-1.8%
CC(=O)[C@@H]1[C@@H]2C(=O)N(c3ccc(F)c(Cl)c3)C(=O)[C@@H]2C2c3ccccc3C=CN21 (stereo partly drawn),?,+,-2.5,.,35.5µM*,5.2%,-0.8%
Cc1oc(C(C)(C)C)cc1C(=O)NCC(=O)NCC(=O)O,5.1%,49.8*,2.0,6.1%,-17.5%,-3.4%,-3.5%
CCSc1nnc([C@H](Cc2ccccc2)NC(=O)OC(C)(C)C)o1,1.7%,37.9,6.7,-1.6%,4.1%,1.5%,.
COc1ccc(C(=O)CSc2nnc(C(CO)NC(=O)c3ccc(OC)cc3)n2C)cc1 (stereo not drawn),-3.4%,63.9*,-2.5,-11.4%,?,-0.4%,-3.0%
CC(=O)Nc1ccc(C2(O)COc3ccccc3O2)cc1 (stereo not drawn),3.4%,131.6*,14.5,-1.1%,-9.3%,5.5%,5.0%
CCC(=O)N1CCN(c2ccc(NC(=O)c3ccc(Br)o3)cc2)CC1,-0.3%,21.9*,3.4,-16.1%,-0.9%,-2.7%,6.6%
CCOC(=O)Cc1csc(NC(=O)CSc2ncnc3c2cnn3-c2ccc(OC)cc2)n1,1.1%,81.0*,19.0,0.6%,-3.1%,-8.3%,?
CC(=O)Nc1ccc(C2C(C)CCC3C(=O)N4C(CCC(C)[C@@H]4c4ccc(NC(C)=O)cc4)C(=O)N32)cc1 (stereo partly drawn),1.4%[12.9 µM],.,.,.,.,.,.
CCOc1ccc(/C=C2\NC(=S)NC2=O)cc1,5.6%,44.0,8.9,-8.1%,-13.8%,1.6%,.
Cc1ccccc1C(=O)NN1CCOCC1,2.3%,20.6*,-1.2,0.4%,-8.5%,-1.0%,-1.1%
CCn1c(=O)cc(OCC(=O)N2CCN(c3ccccc3OC)CC2)c2ccccc21,.,.,.,-1.1%,-1.4%,.,.
O=C(Cn1ccc(=O)[nH]c1=O)Nc1nccs1,.,.,.,-0.3%,.,.,.
Cc1c(NC(=O)c2ccc3c(c2)OCO3)cccc1-c1nc2ccccc2o1,0.0%,39.2*,7.9,-4.9%,0.8%,1.0%,3.6%
CCN(CC(=O)Nc1ccc2c(c1)OCCO2)CC(=O)Nc1ccc2c(c1)OCO2,-8.2%,20.8,15.4,0.2%,-10.9%,16.5%,.
Cc1ccc2c(c1)N(CC(=O)N1CCCC1)C(=O)CO2,6.5%,34.6*,3.2,-0.7%,-3.9%,3.2%,-0.6%
COc1ccc(NC(=O)N2CC[C@@]3(CCCN(C(=O)c4cccc(F)c4)C3)C2)cc1,2.0%,.,.,0.0%,.,.,.
COc1cccc(CNc2cccc(C(F)(F)F)c2)c1O,-16.9%,9.8,6.5,2.0%,0.8%,6.1%[11.5 µM],.
Cc1ccc(C(=O)NC(=S)Nc2ccccc2C(F)(F)F)cc1,-16.8%,71.0,14.0,8.3%,?,0.5%,.
CCc1ccc(C(=O)c2oc3nc(C)cc(C)c3c2N)cc1,-11.0%,51.5*,15.9,-5.1%,1.7%,-2.3%,?
Fc1ccccc1COc1ccc(-c2nnn(Cc3ccccc3F)n2)cc1,-2.4%,13.1,-0.9,-4.4%,-22.7%,10.6%,.
CCCn1c(=N)n(CC(=O)c2cccs2)c2ccccc21,-3.8%,-5.8,-5.2,1.4%,-0.1%,-1.3%,.
CCc1ccc(NC(=O)CCc2nnc3ccc(N4CCCC4)nn23)cc1,.,3.1,-8.7,0.2%,4.2%,-1.3%,.
COc1ccccc1C(=O)Nc1nnc(SCC(=O)Nc2ccc3c(c2)oc2ccccc23)s1,2.7%,45.3*,1.8,-5.0%,0.2%,-2.9%,11.3µM*
Cc1cccc(C(=O)Nc2nnc(SCC(=O)NC3CC3)s2)c1,-23.7%,53.3*,-3.0,-8.4%,1.6%,-6.6%,?
SMILES,Giardia FBPA inh,Shiga inhibitor,CHX counter-1,Tb PYK inh,Sm TGR inh,LmPK inh,CHX counter-2
O=C(NCCc1c[nH]c2ccccc12)C(F)(F)F,-5.0%,43.4*,9.7,8.1%,3.9%,-0.2%,-1.2%
Cc1noc(/C=C/c2ccco2)c1S(=O)(=O)N1CCC(C(=O)N(C)Cc2ccccc2)CC1,4.4%,40.1*,12.9,-0.6%,12.6µM*,1.3%,?
Cc1ccc(CSc2nnc(CCCCCNC(=O)OC(C)(C)C)o2)cc1,-2.5%,25.2*,-2.6,-15.6%,-29.9%,-0.2%,-0.5%
Cc1cccc(OCC(=O)Nc2ccc3nc(SCc4ccccc4)sc3c2)c1,.,.,.,1.0%,2.7%,.,.
COc1cc(OC)cc(-n2nc(C(=O)N3CC(C)CC(C)C3)c3ccccc3c2=O)c1 (stereo not drawn),3.7%,23.2*,-2.6,0.2%,-2.7%,5.1%,-2.0%
Cc1ccccc1CN1C(=O)c2ccccc2S(=O)c2ccc(C(=O)NCc3ccc(Cl)cc3)cc21 (stereo not drawn),.,.,.,-3.0%,6.0%,.,.
O=C(NNC(=O)C(c1ccccc1)c1ccccc1)c1ccccc1O,.,.,.,-8.5%,.,.,.
CCc1nc2ccccc2c(=O)n1NCCc1ccccc1,6.6%,49.1*,-0.7,1.2%,0.0%,-2.0%,3.7%
Clc1ccc(C=Cc2ccccn2)cc1,.,.,.,-9.2%,.,.,.
CSc1nc(Cl)cc(Nc2ccccc2N)n1,-0.7%,4.8,18.8,2.8%,-2.8%,-9.6%,.
COc1ccc(C/C(O)=C(\C#N)c2nc3ccccc3s2)cc1,?,34.5*,1.1,-3.8%,-6.7%,0.6%,-2.7%
COc1ccccc1NC(=O)CSc1nnnn1C1CCCCC1,.,0.7,-5.1,-0.2%,7.2%,-3.5%,.
COc1ccc(-c2nnc3n2N=C(c2cc(OC)ccc2OC)CS3)cc1,7.5%,24.2,20.5,.,.,.,.
Cc1nnsc1C(=O)N/N=C/c1ccccc1,-4.4%,4.4,3.6,0.5%,-2.3%,-3.7%,.
CCC(C)Oc1cc(-c2ccnc(Nc3cccc(Cl)c3)n2)ccn1 (stereo not drawn),2.8%,19.2,4.2,?,2.5%,-3.4%,.
COc1cc(C(=S)N2CCOCC2)cc(OC)c1OC(=O)c1cccc(C)c1,9.7%,-11.4,-1.6,-2.0%,-10.7%,-2.4%,.
O=C(Cc1c[nH]c2ccccc12)NCc1ccc(Cl)cc1,-0.3%,29.9*,10.1,4.1%,2.6%,-9.7%,7.5%
Cc1ccc(C)c(C(C)NC(=S)NCc2ccc(F)cc2)c1 (stereo not drawn),6.9%,9.5,7.1,-13.2%,7.7%,0.5%,.
COC(=O)[C@H](Cc1ccccc1)NC(=O)N1CCCCC1C (stereo partly drawn),8.3%,117.0*,10.2,1.5%,2.3%,-3.4%,0.7%
COc1ccccc1NC(=O)Nc1cc(F)ccc1F,-7.7%,131.5*,15.7,4.5%,3.2%,-8.5%,?
COC(=O)c1c(NS(C)(=O)=O)sc2c1CCCC2,-6.7%,28.4*,-2.0,-27.0%,0.0%,8.8%,0.4%
CCOc1ccc(C(c2nnnn2Cc2ccccc2)N2CCN(C(=O)c3ccco3)CC2)cc1 (stereo not drawn),.,.,.,-2.4%,.,.,.
O=S(=O)(c1ccsc1)N1CC=C(c2ccccc2)CC1,.,34.7*,2.3,0.4%,-9.9%,-3.4%,?
